Bioassay records as filed in PubChem BioAssay.
Yp Topo-I inh = Y. pestis Topo-I inhibition via cleavage products; hit rate 0.064% among 360,000; Y. pestis Topo-I cleavage product accumulation, plate reader; activity, % at 10 µM; in the data active means activity above about 50%, passing the limit was not always enough
CCHF vOTU inh-1 = CCHFV vOTU protease inhibition. hit rate 0.55% among 370,000. Pep-AMC fluorescence. inhibition, % at 11.5 µM; further: 0% = vehicle wells with enzyme and 100% = no enzyme wells
Mtb betalactam = beta-lactam sensitization of Mtb H37Rv; inhibition, % at 25 µM; M. tuberculosis H37Rv growth with meropenem, percent inhibition; hit rate 0.27% among 330,000; call rule not given here;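 further: growth measured after seven days incubation then overnight dye step; 0% = bacteria only wells and 100% = bacteria with antibiotic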
BJeLR viability = kills HRASV12-expressing BJeLR cells; BJeLR (HRASV12) viability, CellTiter-Glo ATP luminescence, 48 h; inhibition, % (test concentration not listed); hit rate 0.17% among 300,000; in the data active means inhibition above about 50%
RecA splice inh = inhibitors of M. tuberculosis RecA intein splicing | P9WHJ3 | hit rate 0.75% among 290,000 | inhibition, % (test concentration not listed) | cell-free RecA intein splicing, fluorescence; in the data active means inhibition above about 30%;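 further: 0% = vehicle wells and 100% = reference inhibitor control wells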
Target sequence (P9WHJ3 whole entry, looked up, canonical isoform): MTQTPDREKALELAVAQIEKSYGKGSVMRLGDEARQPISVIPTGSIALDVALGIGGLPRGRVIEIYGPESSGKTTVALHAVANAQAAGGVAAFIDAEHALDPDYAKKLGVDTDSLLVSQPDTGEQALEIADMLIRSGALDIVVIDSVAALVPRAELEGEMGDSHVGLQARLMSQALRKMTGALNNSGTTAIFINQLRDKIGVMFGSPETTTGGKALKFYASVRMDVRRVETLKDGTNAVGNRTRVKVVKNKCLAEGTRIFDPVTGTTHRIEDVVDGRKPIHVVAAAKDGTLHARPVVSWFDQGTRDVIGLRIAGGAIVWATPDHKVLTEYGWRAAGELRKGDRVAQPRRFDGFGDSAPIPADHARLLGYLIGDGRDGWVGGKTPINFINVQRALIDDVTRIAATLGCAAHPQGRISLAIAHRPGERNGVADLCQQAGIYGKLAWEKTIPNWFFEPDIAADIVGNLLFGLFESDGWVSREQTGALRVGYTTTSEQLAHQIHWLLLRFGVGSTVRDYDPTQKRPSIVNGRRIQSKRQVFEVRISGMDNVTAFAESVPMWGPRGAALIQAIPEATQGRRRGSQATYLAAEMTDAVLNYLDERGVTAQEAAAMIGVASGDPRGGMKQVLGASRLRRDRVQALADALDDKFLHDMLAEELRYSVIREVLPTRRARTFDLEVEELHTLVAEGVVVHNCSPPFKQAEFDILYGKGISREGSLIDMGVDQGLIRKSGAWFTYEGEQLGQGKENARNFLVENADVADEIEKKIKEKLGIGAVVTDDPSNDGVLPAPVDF
Mtb BioA inh = inhibitors of Mycobacterium tuberculosis BioA enzyme. purified M. tuberculosis BioA enzyme, plate reader. inhibition, % at 9.99 µM. hit rate 0.096% among 360,000. AID 602481; in the data active means inhibition above about 40%
CCHF vOTU inh-2 = confirmation of CCHF virus vOTU protease inhibitors | shares compounds with CCHF vOTU inh-1 | Recombinant CCHFV vOTU, Pep-AMC fluorescence | inhibition, % at 11.5 µM | hit rate 17% among 1,900 | AID 686976
* marks the source's active call; other numbers are inactive results; / = no result given. Most compounds without a hit are left out; they make up all but 1.1% or so of the library. Unless noted, no stated cut-off is given here; in the data, active means inhibition above about 30%; inactive means the rest.

SMILES	Yp Topo-I inh	CCHF vOTU inh-1	Mtb betalactam	BJeLR viability	RecA splice inh	Mtb BioA inh	CCHF vOTU inh-2
COc1cc(/C=N/NC(=O)c2cc[n+]([O-])cc2)ccc1O	-16	30*	-13	-11	0	/	-11
C[C@@H]1CN([C@@H](C)CO)C(=O)c2cccc(NC(=O)Nc3ccc4c(c3)OCO4)c2O[C@H]1CN(C)Cc1ccc(Oc2ccccc2)cc1	/	/	/	/	/	0	/
COc1ccc2ccccc2c1C1CC(=O)N2CN(C3CCCCC3)CSC2=C1C#N (stereo unspecified)	1	47*	-3	1	12	1	35*
O=C(O)c1ccc(/C=N/Nc2nc3ccccc3[nH]2)cc1	-5	1	10	8	-2	0	/
Cc1cc2c(cc1C)C(=O)C(Br)=C(N)C2=O	21	78*	/	/	/	-3	57*
CNC[C@@H]1OCCCC[C@H](C)Oc2ccc(NC(=O)Nc3ccc(OC)cc3)cc2C(=O)N([C@H](C)CO)C[C@H]1C	/	/	/	/	/	0	/
Oc1cc(NCc2ccc(F)cc2)cc2cccnc12	-8	18	3	/	/	-3	/
CCOC(=O)CSc1nc2c(sc(=S)n2-c2ccc(CC)cc2)c(=O)[nH]1	-2	35*	3	0	-1	1	23
Cc1ccc(S(=O)(=O)N2[C@@H](c3ccc(C(C)(C)C)cc3)C(C(=O)O)=CC[C@H]2c2cccc(Cl)c2)cc1	11	38*	4	/	/	2	11
CCN(CC)S(=O)(=O)c1cccc(C(=O)Nc2nnc(C)s2)c1	-11	31*	-5	5	2	/	-5
CC1(C)OC(=O)C(=NNc2ccccc2[N+](=O)[O-])C(=O)O1	-9	30*	-4	5	-1	-1	-2
C[C@H](CO)N1C[C@H](C)[C@@H](CN(C)Cc2cncnc2)Oc2cc(/C=C/c3ccccc3)ccc2S1(=O)=O	/	/	/	/	/	1	/
COc1ccccc1C#Cc1ccc2c(c1)O[C@H](CN(C)Cc1ccncc1)[C@@H](C)CN([C@@H](C)CO)S2(=O)=O	/	/	/	/	/	1	/
CC(C)c1[nH]nc2c1C(c1cccc(C(F)(F)F)c1)N(c1ccccc1)C2=O (stereo unspecified)	/	34*	/	/	/	/	3
CCOC(=O)c1c(C)oc2c1c(C=NCc1ccccn1)c(O)c1ccccc12	-2	63*	/	/	/	/	24
COc1ccc(CN(C)C[C@@H]2Oc3ccc(NC(=O)Cn4cnnn4)cc3C(=O)N([C@H](C)CO)C[C@H]2C)cc1	/	/	/	/	/	7	/
O=C(COc1ccc2ccccc2c1)Nc1cccc(C(=O)Nc2ccccc2C(=O)O)c1	3	34*	81	-9	6	/	24
CC(C)NC(=O)N1[C@H](CO)[C@@H](c2ccccc2)[C@@H]1CNC(=O)CN(C)C	/	/	/	/	/	1	/
O=C(C[C@@H]1CC[C@H]2[C@@H](COC[C@@H](O)CN2C(=O)c2cnccn2)O1)NCc1ccccc1	/	/	/	/	/	-2	/
CCCCn1c(NC(=O)c2ccccc2)c(C#N)c2nc3ccccc3nc21	9	121*	/	/	/	0	90*
Cc1ccc(NP(=O)(c2ccc(N(C)C)cc2NC(=O)c2cccs2)N2CCOCC2)cc1Cl (stereo unspecified)	7	30*	16	1	1	-11	-25
O=S(=O)(Nc1cc(Sc2ncn[nH]2)c(O)c2ccccc12)c1ccccc1	-13	105*	/	/	/	/	97*
Cc1cccnc1Nc1nc(-c2ccccc2)cs1	-14	-12	53	11	9	0	/
O=C(NCc1ccccc1)C(=O)c1cn(CC(=O)N2CCOCC2)c2ccccc12	11	35*	-2	-2	0	0	-9
CCC(Sc1nc2ccsc2c(=O)n1Cc1ccc(C(=O)O)cc1)C(=O)Nc1ccc(C)c(Cl)c1 (stereo unspecified)	3	31*	3	-8	0	10	8
SMILES	Yp Topo-I inh	CCHF vOTU inh-1	Mtb betalactam	BJeLR viability	RecA splice inh	Mtb BioA inh	CCHF vOTU inh-2
CC(C)N1CC2(CC(c3ccccc3C(F)(F)F)=NO2)CN1C(=O)c1ccc(C(C)(C)C)cc1 (stereo unspecified)	26	17	/	/	/	/	/
CCCCCCCCN1C(=O)[C@@H](CC(=O)NCc2ccc(OC)c(OC)c2)C[C@@]2(C(=O)OC)C1=C[C@H](C(C)C)O[C@@H]2C1CC1	/	38*	/	/	/	/	11
COc1ccccc1CNC(=O)C[C@H]1CC[C@H](NC(=O)CC2CC2)[C@H](CO)O1	/	/	/	/	/	-3	/
COc1ccc(S(=O)(=O)Nc2ccc3c(c2)C(=O)N([C@@H](C)CO)C[C@H](C)[C@@H](CN(C)S(=O)(=O)c2ccc(OC)cc2)OCCCC[C@H](C)O3)cc1	/	/	/	/	/	-2	/
Cc1ccc(F)cc1-c1cc(C(=O)NCc2cc(C(F)(F)F)cc(C(F)(F)F)c2)[nH]n1	-11	30*	/	/	/	-2	5
CC(=O)NC1=C(N(C)C2CCS(=O)(=O)C2)C(=O)c2ccccc2C1=O (stereo unspecified)	-2	61*	-1	-7	26	-1	71*
CN(C)CC(=O)N1CCCCN2[C@H](CO)[C@@H](c3ccc(-c4cccnc4)cc3)[C@@H]2C1	/	/	/	/	/	9	/
COC(=O)c1c(N)sc(Cc2ccccc2)c1C	6	-2	10	-1	15	/	/
O=C(COC(=O)C1CCN(c2ccc(C(F)(F)F)cn2)CC1)NCc1ccccc1	16	35*	-3	/	/	0	-2
COc1ccccc1CNC(=O)C[C@H]1CC[C@H](NC(=O)CN(C)C)[C@@H](CO)O1	/	/	/	/	/	0	/
O=C(Nc1ccc2c(c1)[C@@H]1C[C@@H](CC(=O)N3CCOCC3)O[C@@H](CO)[C@@H]1O2)C1CCC1	/	/	/	/	/	-1	/
C[C@H]1CN([C@@H](C)CO)S(=O)(=O)c2ccc(-c3cccc(C#N)c3)cc2O[C@@H]1CN(C)Cc1cccc(F)c1	/	/	/	/	/	0	/
COC(=O)C1=C(C)NC(C)=C(C(=O)OC)C1c1ccc(OC(=O)c2ccco2)cc1	-10	-8	-3	-9	1	-1	/
CC(C)C#Cc1ccc([C@@H]2[C@@H](CO)N(C(=O)C3CC3)[C@H]2C#N)cc1	/	/	/	/	/	-1	/
CO[C@@H]1CN(C)C(=O)c2cc(NS(=O)(=O)CC(F)(F)F)ccc2OC[C@@H](C)N(Cc2ccccn2)C[C@@H]1C	/	/	/	/	/	1	/
O=C1C(=C(I)I)c2ccccc2-c2ccccc21	-15	95*	/	/	/	/	55*
O=C(Cc1ccc(Cl)cc1)NCCc1c[nH]c2ccccc12	1	-14	-2	-20	1	-1	/
COc1ccc(CCNC(=O)CSc2nc(N)c(C#N)c(-c3cccs3)c2C#N)cc1OC	0	32*	-4	5	4	-1	-4
Cc1[nH]n(-c2ccccc2)c(=O)c1N=Nc1ccc(Cl)cc1	4	-10	67	10	2	-1	/
Nn1cnnc1N/N=C/c1ccccc1C(F)(F)F	2	69*	-7	-8	4	1	-11
Cc1cc(C)cc(CSc2ccc(S(=O)(=O)N3CCCC3)cn2)c1	47	6	16	/	/	-2	/
N#Cc1c(NC(=O)c2ccc(Br)o2)n(-c2ccccc2)c2nc3ccccc3nc12	6	30*	6	27	-36	0	-39
